# Screening data: PubChem BioAssay, several laboratories
# CYP2C9 act = CYP2C9 (human) activation | P11712 | recombinant CYP2C9, luciferin-H conversion, luminescence; stronger effect = higher value; factor 1 = untreated enzyme, 0 = blocked | activation factor at 5 µM | 96,000 compounds, 1.4% hits | AID 1024;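 active means activation factor of 2 or more for CYP2C9 at a 5 µM dose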;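 further: 0 = sulfaphenazole-blocked wells and 1 = vehicle-only wells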
# Target sequence (P11712 whole entry, looked up): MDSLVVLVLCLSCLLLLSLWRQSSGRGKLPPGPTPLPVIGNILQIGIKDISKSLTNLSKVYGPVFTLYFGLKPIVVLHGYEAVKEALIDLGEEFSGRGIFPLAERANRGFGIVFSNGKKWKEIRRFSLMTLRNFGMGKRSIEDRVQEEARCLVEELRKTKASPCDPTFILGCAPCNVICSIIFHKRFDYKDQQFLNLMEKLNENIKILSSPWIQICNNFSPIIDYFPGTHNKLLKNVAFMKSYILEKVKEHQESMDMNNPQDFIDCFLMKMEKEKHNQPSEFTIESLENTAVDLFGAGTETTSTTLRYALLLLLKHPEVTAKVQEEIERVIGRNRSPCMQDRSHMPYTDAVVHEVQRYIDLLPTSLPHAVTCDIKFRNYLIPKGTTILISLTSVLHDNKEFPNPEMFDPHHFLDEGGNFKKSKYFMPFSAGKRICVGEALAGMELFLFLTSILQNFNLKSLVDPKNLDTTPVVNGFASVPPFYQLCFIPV
# CYP2C19 inh = inhibitors of human CYP2C19; CYP2C19 Supersomes, luciferin-H EGE luminescence, 30 min; inhibition, % at 5 µM; 96,000 compounds, 21% hits; AID 778;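 active means CYP2C19 inhibition above a set limit at 5 µM in the primary screen, cut at about 50% in these data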;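 further: plate controls were negative control wells for no effect and 2.5 mM tranylcypromine positive control for full effect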
# PostGolgi yeast = growth inhibition of a yeast mutant, post-Golgi transport screen; post-Golgi transport phenotypic cell assay; inhibition, % at 10 µM; 98,000 compounds, 0.9% hits;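 further: yeast cells grown in 1536-well plates; yeast grown about 18 h at 30C before absorbance read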
# CYP2C9 inhib = human CYP2C9 inhibition | 96,000 compounds, 20% hits | P11712 | inhibition, % at 5 µM | AID 777 | CYP2C9 Supersomes, luciferin-H conversion, luminescence;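 active means blocking of liver enzyme CYP2C9 beyond about 50% at 5 µM, limit read from the data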
# PostGolgi ctrl = growth of the yeast control strain, post-Golgi counter-screen; efflux-deficient yeast background strain, growth absorbance A615, 16 h; inhibition, % at 10 µM; 98,000 compounds, 5% hits; AID 738
# CYP2C19 activ = cytochrome P450 2C19 (human) activation; recombinant CYP2C19, luciferin-H EGE luminescence; stronger effect = higher value; 0 = fully inhibited enzyme, 1 = untreated enzyme; 96,000 tested, under 10 active; P33261; activation factor at 5 µM;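 active means activation factor of at least 2 at 5 µM in the primary screen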;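 further: 0 = wells with 2.5 mM tranylcypromine and 1 = vehicle-only wells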
# An asterisk follows results filed as active; . = not tested or not shown. A selection: hits, their analogues and other compounds. The true share with any hit is near 32%. Unless noted, no stated cut-off is given here; in the data, active means inhibition above about 30%; inactive means the rest.
SMILES,CYP2C9 act,CYP2C19 inh,PostGolgi yeast,CYP2C9 inhib,PostGolgi ctrl,CYP2C19 activ
CC(C(=O)N1CCc2ccccc21)n1cccc1 (stereo not given),1,82*,-5,-4,7,0.2
CC1(C)C2CCC13CS(=O)(=O)N[C@@H]3C2 (stereo not given in full),0.9,10,9,10,28,0.9
N#CCCN1CCN(S(=O)(=O)c2ccc(S(=O)(=O)NCC3CCCO3)cc2)CC1 (stereo not given),0.9,-23,0,6,15,1.2
O=C(CCSCc1ccccc1Cl)N1CCN(c2cccc(Cl)c2)CC1,0.4,14,-3,63*,16,0.9
COC(=O)C1CSc2[nH]c(=O)sc2C1c1ccccc1 (stereo not given),0.5,42,-2,47,9,0.6
CCC(C)n1c(SC(C)C#N)nc2ccccc2c1=O (stereo not given),0.3,48,20,70*,6,0.5
O=C(CC1CCCCC1)NCc1cn2ccsc2n1,0.5,37,-2,53*,5,0.6
COc1cccc(NS(=O)(=O)c2ccc3[nH]cc(C(=O)NC4CC4)c(=O)c3c2)c1,0.5,13,1,52*,-4,0.9
COc1ccc(CCNC(=O)CCS(=O)(=O)c2cccc3nsnc23)cc1OC,0.6,-1,16,36,2,1
COc1cccc(-c2nc(-c3ccccc3)[nH]c(=O)c2C#N)c1,0.9,-4,0,8,7,1
CCOC(=O)N1CCN(C(=O)CSCC(=O)Nc2nc(-c3ccc(C)cc3)cs2)CC1,0.7,-20,4,30,-2,1.2
Cn1c(=O)oc2cc(S(=O)(=O)NCCc3ccccc3)ccc21,1.4,80*,0,-36,10,0.2
CC1CCCC(C)N1CCNC(=O)Nc1ccc(Cl)cc1 (stereo not given),1,14,0,1,6,0.9
O=C(O)C1CCCCC1C(=O)Nc1nc(-c2cccs2)cs1 (stereo not given),1,-18,-4,1,2,1.2
O=C1C2C3C=CC(C3=C(c3ccccc3)c3ccccc3)C2C(=O)N1CCO (stereo not given),0.8,15,5,18,6,0.9
Cc1cccnc1NC1OC(=O)c2ccccc21 (stereo not given),1,-15,-3,-3,-1,1.1
CCCn1nnnc1NC(=O)c1ccc(C)cc1Cl,0.7,38,6,26,5,0.6
O=C(NCc1ccccc1)C1CCN(S(=O)(=O)c2cccc3cccnc23)CC1,1.6,-3,-3,-57,-6,1
O=C(NC(Cc1ccc2c(c1)OCO2)C(=O)NC(Cc1ccccc1)C(=O)O)c1ccccc1 (stereo not given),0.8,-5,-6,19,0,1.1
O=C(CSc1nc2ccccc2s1)NCCOc1ccc(Cl)cc1,0.6,38,-10,40,29,0.6
N#CC1=C(N)N(c2ccccc2C#N)C2=C(C(=O)CCC2)C1c1ccsc1 (stereo not given),0.4,43,-3,62*,20,0.6
Cc1cc(C)nc(-n2nc(C)c(Br)c2Nc2ccc(Br)cc2)n1,0.9,70*,5,11,24,0.3
Cc1ccc(SCCC(=O)N(C)C)cc1,1.1,17,6,-12,4,0.8
COc1ccc(-n2c(SC3CCOC3=O)nc3ccccc32)cc1 (stereo not given),0.6,51*,-7,41,17,0.5
COc1ccc(-c2ccc(S(=O)(=O)N3CCOCC3)cc2)cc1,1.1,42,-1,-5,0,0.6
C=CCN1C(=O)N(/C=C/C)c2cccc3cccc1c23,0.8,18,4,18,30*,0.8
CCOC(=O)c1cc(C#N)c(SC)nc1-c1ccccc1,0.5,17,10,47,16,0.8
O=C1CC(SC(=NCc2ccc3c(c2)OCO3)Nc2ccccc2)C(=O)N1 (stereo not given),0.5,96*,24,48,4,0
CCOC(=O)c1c(C)[nH]c(C(=O)COC(=O)C2CC2C)c1C (stereo not given),0,73*,0,98*,8,0.3
COc1cc(OC)cc(-c2nnc(SCC(=O)N3CCCC3)o2)c1,1.2,3,5,-22,35*,1
